# Measured values published in PubChem BioAssay AID504379 (National Center for Advancing Translational Sciences (NCATS), 2011).
# Activity calls are given as the source filed them. How the calls were made is not given here.
# Molecular target: Thyrotropin receptor (Homo sapiens) (UniProt P16473)
# Test: Concentration-response assay for inverse agonists of the thyroid stimulating hormone receptor: ELISA activity detection
# Conditions: HEK293-TSHR basal cAMP, ELISA chemiluminescence, 1 h
# Excerpt: TSH is an alpha/beta heterodimeric glycoprotein hormone secreted from the anterior pituitary gland which belongs to the glycoprotein hormone family. The actions of TSH are mediated by a seven-transmembrane receptor, which upon TSH binding couples preferentially to the G-alpha (s) protein (Gs), resulting in activation of adenylate cyclase and increase in cyclic adenosine 3', 5' monophosphate (cAMP). The TSH receptor (THSR) is mainly expressed in thyroid follicular cells and regulates their growth and function. This cell based assay was conducted on a TSHR transfected HEK 293 cell line, measuring cAMP stimulation using antibody-based Homogeneous Time Resolved Fluorescence (HTRF). Our goal is to identify small molecules that will inhibit (antagonize) the thyroid-stimulating hormone receptor (TSHR), a member of the 7 transmembrane-spanning receptor (7TMR) family of cell surface receptors. TSHR-mediated hyperthyroidism is important in thyroid pathology. The development of small molecule antagonists of TSHR may lead to therapeutic approaches for TSHR-mediated hyperthyroidism caused by constitutively activating mutations or stimulating auto-antibodies associated with Graves' disease. Graves' disease is the leading cause of hyperthyroidism and is caused by autoantibodies that stimulate TSHR (TsAbs) causing thyroid growth and unregulated overproduction of thyroid hormones and existing treatments have liabilities (agranulocytosis). In addition, TSHRs are known to be expressed in multiple extrathyroidal tissues including bone, brain, kidney, testis, fat and cells of the immune system but the role of the TSHR in these tissues is not clear. Therefore, TSHR antagonists/inverse agonists could be used as probes of extrathyroidal TSHR function. Finally, TSHR inverse agonists, which are a subclass of antagonists that inhibit agonist-independent (or basal or constitutive) TSHR signaling, could be used to inhibit TSH-independent signaling in patients with recurrent or metastatic thyroid cancer who are receiving thyroid hormone to suppress TSH. A confirmatory assay of TSHR inverse agonists was conducted on a HEK 293 cell line stably expressing the TSHR, using an ELISA based cAMP competition assay using cAMP-Screen Direct System (Applied Biosystems, Foster City, CA) to measure cAMP stimulation.
# Transiently transfected HEK-EM 293 cells or cells stably expressing TSHRs were seeded into 96-well plates at a density of 7 x10^4 cells per well in DMEM containing 10% FBS. Cells were cultured for 24 h before incubation for 20 min in HBSS/10 mM HEPES (pH 7.4). To determine basal cAMP production, cells were incubated for 1 h at 37 C in a humidified incubator in HBSS/HEPES containing 1mM IBMX (Sigma Chemical Co., St. Louis, MO) in the presence or absence of compound. The levels of cAMP in cells incubated in HBSS/HEPES without IBMX were subtracted in all experiments. After aspiration of the incubation medium, cells were lysed using lysis buffer of the cAMP-Screen Direct system (Applied Biosystems, Foster City, CA). The cAMP content of the cell lysate was determined using the method described in the manufacturer's protocol. The chemiluminescence signal was measured in a VICTOR3 V 1420 multilabel counter (PerkinElmer, Norwalk, CT). The potency (IC50) of the ligands were obtained from dose-response curves by data analysis with GraphPad Prism 4 for Windows.
# Thyrotropin receptor (Homo sapiens), sequence (P16473 whole entry, looked up): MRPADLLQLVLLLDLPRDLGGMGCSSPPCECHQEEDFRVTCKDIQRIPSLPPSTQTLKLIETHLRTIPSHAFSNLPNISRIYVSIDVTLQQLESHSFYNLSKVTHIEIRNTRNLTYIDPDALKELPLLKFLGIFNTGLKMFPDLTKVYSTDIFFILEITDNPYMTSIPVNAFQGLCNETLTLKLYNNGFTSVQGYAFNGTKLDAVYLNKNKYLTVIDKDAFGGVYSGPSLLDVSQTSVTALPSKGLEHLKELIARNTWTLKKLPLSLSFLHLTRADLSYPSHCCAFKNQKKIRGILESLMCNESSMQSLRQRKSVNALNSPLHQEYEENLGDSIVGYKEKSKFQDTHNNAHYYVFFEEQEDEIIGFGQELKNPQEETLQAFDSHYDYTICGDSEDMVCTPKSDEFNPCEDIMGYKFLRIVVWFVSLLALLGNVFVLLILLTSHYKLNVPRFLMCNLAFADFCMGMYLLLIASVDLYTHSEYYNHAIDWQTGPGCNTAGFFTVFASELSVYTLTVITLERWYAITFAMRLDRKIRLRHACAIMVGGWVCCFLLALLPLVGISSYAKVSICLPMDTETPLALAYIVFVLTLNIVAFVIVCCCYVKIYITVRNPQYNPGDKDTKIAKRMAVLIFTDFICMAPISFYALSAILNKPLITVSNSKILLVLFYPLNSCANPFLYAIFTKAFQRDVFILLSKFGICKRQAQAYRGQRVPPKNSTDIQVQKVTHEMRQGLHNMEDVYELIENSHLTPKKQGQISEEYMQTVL
SMILES,IC50,outcome
CCc1cccc(CC)c1OCc1cc(C2Nc3ccccc3C(=O)N2Cc2ccco2)ccc1OC (stereo unspecified),11 µM (active),–
COc1ccc(C2Nc3ccccc3C(=O)N2Cc2ccccc2)cc1COc1c(C)cccc1C (stereo unspecified),–,inactive
COc1ccc(C2Nc3cccc(O)c3C(=O)N2Cc2ccco2)cc1COc1c(C)cc(NC(C)=O)cc1C (stereo unspecified),–,inactive
Cc1cccc(C)c1OCc1cccc(C2Nc3ccccc3C(=O)N2Cc2ccco2)c1 (stereo unspecified),5 µM (active),–
COc1ccc(C2Nc3ccccc3C(=O)N2Cc2cccs2)cc1COc1c(C)cccc1C (stereo unspecified),–,inactive
COc1ccc(C2Nc3ccccc3C(=O)N2Cc2ccco2)cc1COc1c(C)cc(NC(C)=O)cc1C (stereo unspecified),6 µM (active),–
COc1ccc(C2Nc3ccccc3C(=O)N2Cc2ccco2)cc1COc1ccccc1C (stereo unspecified),–,inactive
COc1ccc(C2Nc3ccccc3C(=O)N2Cc2cccnc2)cc1COc1c(C)cccc1C (stereo unspecified),7 µM (active),–
COc1ccc(C2Nc3ccccc3C(=O)N2Cc2ccccn2)cc1COc1c(C)cccc1C (stereo unspecified),–,inactive
COc1ccc(C2Nc3ccccc3C(=O)N2Cc2ccc(C)o2)cc1COc1c(C)cccc1C (stereo unspecified),–,inactive
COc1ccc(C2Nc3ccccc3C(=O)N2Cc2ccco2)cc1CSc1c(C)cccc1C (stereo unspecified),–,inactive
